NS1 inh: inhibitors of influenza NS1 protein function; Potency, µM (highest dose often 46.1 µM), without a hit: at the highest dose activity, positive = more growth; 270,000 tested, 0.4% active; calls by dose curve; note: potency is the fitted concentration of half-maximal effect; actives are rising curves; nearly all actives have a fitted effect of over 50% in size
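Growth recovery, yeast-based: influenza A NS1 expressed in S. cerevisiae causes slow growth, and suppressors are detected by OD600. The parent strain without NS1 is used as positive control.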
AmpC no deterg: inhibitors of E. coli AmpC beta-lactamase without detergent. Potency, µM (highest dose often 57.1 µM), without a hit: at the highest dose activity change, negative = inhibition, actives largely listed as inhibitors. P00811. AmpC nitrocefin hydrolysis, absorbance 480 nm, 0.0001% Triton. 330,000 tested, 0.52% active. AID 485341;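 note: potency is the fitted concentration of half-maximal effect; plate controls were no compound for no effect and no enzyme for full effect; nearly all actives have a fitted effect of over 20% in size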
Target sequence (P00811 whole entry, looked up): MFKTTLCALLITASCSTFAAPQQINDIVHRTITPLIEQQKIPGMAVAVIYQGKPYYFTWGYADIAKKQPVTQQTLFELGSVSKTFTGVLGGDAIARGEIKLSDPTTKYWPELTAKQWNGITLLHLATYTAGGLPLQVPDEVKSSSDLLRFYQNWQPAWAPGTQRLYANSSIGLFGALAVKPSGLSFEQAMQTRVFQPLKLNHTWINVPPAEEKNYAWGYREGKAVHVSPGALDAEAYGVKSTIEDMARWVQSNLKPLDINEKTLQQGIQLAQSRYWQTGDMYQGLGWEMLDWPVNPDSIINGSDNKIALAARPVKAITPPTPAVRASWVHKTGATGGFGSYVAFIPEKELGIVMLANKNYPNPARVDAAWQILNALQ
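AmpC (5.3 nM in the dispensed reagent) in 20 mM phosphate pH 7.0 with 0.01% (detergent screen) or 0.0001% Triton X-100 was preincubated with compounds for 15 min at room temperature. Nitrocefin was then added from an 800 uM solution, and hydrolysis was followed at 480 nm.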
CHX counter: counter-screen for Shiga toxin inhibitors: cycloheximide protein synthesis inhibition; max response, %; 300,000 tested, 12% active; cell reporter, cycloheximide protein synthesis inhibition counterscreen; in the data active = max response mostly above about 13%, no sharp cut-off; inactive = mostly below about 14%; note: read at 38.3 µM for the half of the compounds with a filed dose; 0% is about no effect
Shiga toxin inh: inhibitors of Shiga toxin in Vero cells; AID 2315; Vero cells, Shiga toxin protein synthesis inhibition reporter; inhibition, % at 38.7 µM; 290,000 tested, 9.2% active; in the data active = inhibition mostly above about 28%, no sharp cut-off; inactive = mostly below about 43%; note: 0% is about no effect
AmpC inh detg: blocks E. coli AmpC beta-lactamase in detergent assay | AmpC hydrolysis of nitrocefin, absorbance 480 nm, 0.01% Triton | Potency, µM (highest dose often 114 µM), without a hit: at the highest dose activity change, negative = inhibition, most hits filed as inhibitors | AID 485294 | P00811 | 370,000 tested, 0.041% active;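 note: potency is the fitted concentration of half-maximal effect; 0% = no-compound wells and -100% = no-enzyme wells; nearly all actives have a fitted effect of over 25% in size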
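AmpC (5.3 nM in the dispensed reagent) in 20 mM phosphate pH 7.0 with 0.01% (detergent screen) or 0.0001% Triton X-100 was preincubated with compounds for 15 min at room temperature. Nitrocefin was then added from an 800 uM solution, and hydrolysis was followed at 480 nm.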
Flu NS1 inh: validation of influenza NS1 protein function inhibitors | shares compounds with NS1 inh | influenza NS1 function cell assay, 15-point titration | activity change, negative = inhibition, % at 32.9 µM | 1,400 tested, under 10 active | AID 492980; calls by dose curve; note: 0% is about no effect
PR8 titer: influenza NS1 inhibitors: inhibition of influenza A/PR/8/34 replication | shares compounds with NS1 inh | MDCK infected influenza A/PR/8/34, virus titer TCID50; hits give low values | virus titer (log TCID50), log10 TCID50 at 5 µM | 95 tested, 30% active; call rule not given here
* = called active by the depositor; i = inactive; ? = inconclusive; / = not tested or not shown. The entries come from a sample that favours hits as a whole. Unless noted, calls come from the whole dose curve; as a rule, active = well fitted curve in the direction sought with a large enough effect; inconclusive = small, poorly fitted or top-dose-only effect, or another doubt; inactive = no such curve, though single readings can be large; an effect the other way counts as inactive or inconclusive.

SMILES	NS1 inh	AmpC no deterg	CHX counter	Shiga toxin inh	AmpC inh detg	Flu NS1 inh	others
CCOc1ccc2[nH]c(=O)c(CN(Cc3ccc(F)cc3)C(=O)c3ccco3)cc2c1	11µM*	-12%	0	-10	-15%	-11
COCCCNc1nc2c(c(=O)n(Cc3ccccc3)c(=O)n2C)n1C	/	/	/	/	4%	/
Cc1ccc(S(=O)(=O)NCC(=O)NCC2COc3ccccc3O2)cc1C (stereo unspecified)	/	2%	/	/	3%	/
CC(=O)Nc1ccccc1-c1nc2ccccc2n(Cc2cccc(Br)c2)c1=O	/	/	/	/	28%	/
COc1cc(C(=S)N2CCCC2)cc(OC)c1O	4µM*	-6%	2	16	-1%	6
Cc1cc(C(=O)Nc2ccc(Br)cc2)c2ccccc2n1	9%	21%	-2	/	-13%	/
Cc1cccc(N(CC(=O)N2CCCC2)S(C)(=O)=O)c1	14%	-13%	4	/	-2%	/
Cc1ccc(N(CC(=O)NC2CCCC2)C(=O)CNC(=O)c2cccs2)c(C)c1	2%	9%	-4	-14	-1%	/
COc1ccc(NC(=O)N2CCN(C(=O)Nc3ccc(OC)cc3)CC2)cc1	3%	-9%	-3	0	5%	/
CCOC(=O)C1CCN(C(=O)COC(=O)/C=C/c2cccc(OC)c2OC)CC1	/	33%	/	/	/	/
Cc1cc(C)c2sc(NNC(=O)c3ccc(S(=O)(=O)N4CCc5ccccc5C4)cc3)nc2c1	11µM*	3.5µM*	-1	-4	-19%	6
CN(C(=O)c1ccc2c(c1)OCCO2)c1c(N)n(Cc2ccccc2)c(=O)[nH]c1=O	/	-11%	/	/	?	/
Cc1cccc(NC(=O)COc2ccc3c(c2)CCC3)n1	/	-14%	/	/	-14%	/
CCCN=C(C)c1c(-c2ccccc2)[nH]n(-c2nc3ccccc3s2)c1=O	1%	-26%	22	-4	-3%	/
O=C1NC(=Nc2ccccc2)S/C1=C\C=C\c1ccco1	4.5µM*	14µM*	4	-8	-2%	?
Cc1cc(C)c2c(n1)sc1c(-c3ccccc3)c(C#N)c(N)nc12	4.5µM*	-26%	-3	21	-22%	2
Cc1ccc(NC(=S)NNc2ccc([N+](=O)[O-])cc2S(=O)(=O)Nc2ccccc2C(=O)O)cc1C	13µM*	-33%	5	35	-2%	32
CCC(C(=O)NCCN1CCN(C)CC1)n1c(C)c2cnn(-c3ccccc3)c(=O)c2c1C (stereo unspecified)	?	64%	7	-17	-6%	0
CC(C)Oc1ccc(CNC(=O)c2ccc3nc(C(C)C)oc3c2)cc1	/	/	/	/	16%	/
Cc1ccnc(NC(=O)c2ccccc2NC(=O)c2ccc(Cl)cc2Cl)c1	27%	-17%	2	4	1%	/
COc1ccc(-c2cc3ccc(F)cc3cn2)cc1	/	-10%	/	/	/	/
CCOC(=O)C1CCN(C(=O)CSc2ccccc2)CC1	11µM*	-3%	18	57	3%	17
COC(=O)c1cc(NC(=O)C2(S(=O)(=O)c3ccc(Cl)cc3)CC2)cc(C(=O)OC)c1	11µM*	35%	0	22	-16%	3
CCOc1ccc(S(=O)(=O)c2c(C(=O)c3ccc(C)cc3)cnc3cc4c(cc23)OCCO4)cc1	14µM*	-6%	4	16	-7%	-14
COc1cccc(NC(=O)c2cccn(Cc3ccccc3C)c2=O)c1	/	/	/	/	2%	/
SMILES	NS1 inh	AmpC no deterg	CHX counter	Shiga toxin inh	AmpC inh detg	Flu NS1 inh	others
CCN(CC)c1ccc(CNCCc2ccccc2F)cc1	-3%	-2%	-3	-18	6%	/
Cc1cc(CNC(=O)CCc2nnc(CCCCc3ccccc3)o2)nn1C	5%	41%	-2	-17	5%	/
COc1ccc(NS(=O)(=O)c2ccc(NC(=O)c3cnn4c(C(F)F)cc(-c5ccc(C)cc5)nc34)cc2)cc1	9%	-13%	-3	-15	-9%	/
CC1(C)CC2(CC(c3ccccc3)c3ccc(O)cc3O2)NC(=S)N1 (stereo unspecified)	0%	-49%	1	-16	-7%	/
CCOC(=O)c1cc(OC(=O)c2cccnc2)n(-c2ccccc2)n1	2µM*	-35%	1	-10	?	?
COc1cc(/C=N/NC(=O)c2ccc(CSc3nc4ccccc4[nH]3)cc2)cc(OC)c1OC	13µM*	48%	8	11	-3%	?	PR8 titer=8
CCc1cccc(C)c1NC(=O)Cn1c(=O)cc(C)c2c(C)nn(-c3cccc(F)c3)c21	/	/	/	/	-1%	/
Cc1ccc(SCC(=O)NC(=O)Nc2ccc3c(c2)OCCO3)cc1C	2%	-53%	-5	-1	1%	/
CC1(C)OC2CC(=O)OCC23C1CC(=O)C1(C)C3CC[C@@]2(C)[C@H](c3ccoc3)OC(=O)C3OC312 (stereo partly specified)	/	/	6	23	/	/
COc1ccc(NC(=O)c2ccc3[nH]c(=O)c(=O)[nH]c3c2)c(OC)c1	0%	-20%	3	-9	3%	/
CC(C)OCCCNC(=O)CN1C(=O)CSc2ccc(S(=O)(=O)N3CCCCC3)cc21	-8%	33%	18	11	-11%	/
Cc1cc(C)c(S(=O)(=O)Nc2cccc(/C=C/C(=O)O)c2)c(C)c1	30%	-25%	0	2	-15%	/
O=C(Nc1ccccc1-c1nnc(SCc2ccc(Cl)cc2Cl)o1)c1ccccc1	12%	-21%	-3	-13	?	/
O=C1CC(Nc2ccc(N3CCOCC3)cc2)C(=O)N1c1cccc(C(F)(F)F)c1 (stereo unspecified)	11µM*	-10%	0	6	6%	4
c1ccc(C(c2nnnn2Cc2ccco2)N2CCN(c3nc4ccccc4s3)CC2)cc1 (stereo unspecified)	13µM*	8%	31*	58*	4%	-19
COc1cccc(C(=O)NCC(c2ccc(N(C)C)cc2)N2CCc3ccccc32)c1OC (stereo unspecified)	/	/	/	/	14%	/
O=C(CSc1ccc(F)cc1)N1CCOCC1	-1%	-1%	-3	-3	-10%	/
COc1cccc(Nc2cc(C)nc3ccccc23)c1	-3%	-41%	3	-4	?	/
CCOc1cccc(NC(=O)c2sc3nc(-c4ccc(F)cc4)ccc3c2N)c1	/	/	/	/	30%	/
O=c1cc(O)c2sc3nc(-c4cccnc4)cc(C(F)(F)F)c3c2[nH]1	10µM*	1%	-4	17	?	18
